Source: PubChem BioAssay AID1159580 (chemical genetic matrix, 2015)
The campaign covered roughly 5,500 compounds. About 2,000 (36%) were called active. Another 18% or so got no clear call; they are omitted. Rule as the data show it: active = normalized growth mostly below about 0.91 (no sharp cut-off); inconclusive = no clear call, values can overlap the other calls; inactive = mostly above about 0.92. Some of the results follow.

Experiment: chemical genetic growth profiling, strain panel (AID 1159580);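 also: tested at 20 µM; growth read once vehicle control cultures reached saturation at 30 °C; 1 = growth at the plate median or of vehicle wells; lower values mean less growth of the strain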
Settings: S. cerevisiae deletion strains, growth OD
[1] = locus YAL040C, strain CLN3, stronger effect = lower value
[2] = locus YCL061C, strain MRC1 (second series), stronger effect = lower value
[3] = locus YDR363W, strain ESC2, stronger effect = lower value
[4] = locus YER002W, strain NOP16, stronger effect = lower value
[5] = locus YNL175C, strain NOP13, stronger effect = lower value
[6] = locus YNL197C, strain WHI3, stronger effect = lower value
[7] = locus YNL224C, strain SQS1, stronger effect = lower value
[8] = locus YOR083W, strain WHI5 (second series), stronger effect = lower value

Measured: normalized growth

Nc1nc(Nc2ccccc2)nc2c1ncn2[C@@H]1O[C@H](CO)[C@H](O)C1O (stereo partly drawn)
inactive: locus YAL013W, strain DEP1, stronger effect = lower value 0.982 | [1] 1.05 | [2] 0.999 | locus YDR150W, strain NUM1, stronger effect = lower value 0.999 | [3] 1.02 | [4] 1 | locus YMR263W, strain SAP30, stronger effect = lower value 1 | locus YMR307W, strain GAS1, stronger effect = lower value 1 | [5] 1.01 | [6] 1.01 | [7] 1.01 | [8] 1.02

N[C@H](C(=O)O)c1cc(O)cc(O)c1
inactive: [1] 0.975 | [2] 0.995 | [3] 0.949 | [4] 0.985 | [5] 1.02 | [6] 0.996 | [7] 1.01 | locus YNL322C, strain KRE1, stronger effect = lower value 0.982 | [8] 0.999 | locus YPL055C, strain LGE1, stronger effect = lower value 0.956 | locus YPL241C, strain CIN2, stronger effect = lower value 0.991

C[C@H]1O[C@H](OC2[C@@H](O)[C@@H](O)C(O)[C@H](O)[C@H]2O)[C@@H](N)C[C@@H]1N=C(N)C(=O)O (stereo partly drawn)
inactive: locus YAL021C, strain ccr4, stronger effect = lower value 0.989 | locus YAL026C, strain drs2, stronger effect = lower value 0.995 | locus YAL030W, strain snc1, stronger effect = lower value 1 | locus YBL061C, strain skt5, stronger effect = lower value 0.996 | locus YBR009C, strain hhf1, stronger effect = lower value 1.05 | locus YBR023C, strain chs3, stronger effect = lower value 0.99 | locus YBR171W, strain sec66, stronger effect = lower value 0.911 | locus YBR231C, strain swc5, stronger effect = lower value 0.999 | locus YBR279W, strain paf1, stronger effect = lower value 0.986 | locus YCL011C, strain gbp2, stronger effect = lower value 0.979 | locus YCL016C, strain dcc1, stronger effect = lower value 1 | locus YCL061C, strain MRC1, stronger effect = lower value 0.999 | locus YCL069W, strain vba3, stronger effect = lower value 1 | locus YCR088W, strain abp1, stronger effect = lower value 0.983 | locus YDL005C, strain med2, stronger effect = lower value 0.986 | locus YDL040C, strain nat1, stronger effect = lower value 0.992 | locus YDR001C, strain nth1, stronger effect = lower value 0.985 | locus YDR069C, strain doa4, stronger effect = lower value 0.999 | locus YDR137W, strain rgp1, stronger effect = lower value 0.937 | locus YDR159W, strain sac3, stronger effect = lower value 0.993 | locus YDR195W, strain ref2 1.02 | locus YDR297W, strain sur2, stronger effect = lower value 0.988 | locus YDR334W, strain swr1, stronger effect = lower value 0.965 | locus YDR335W, strain msn5, stronger effect = lower value 0.975 | locus YDR392W, strain spt3, stronger effect = lower value 0.882 | locus YEL003W, strain gim4, stronger effect = lower value 0.981 | locus YEL037C, strain rad23, stronger effect = lower value 0.994 | locus YEL061C, strain CIN8 (second series), stronger effect = lower value 0.993 | locus YER015W, strain faa2, stronger effect = lower value 0.995 | locus YER016W, strain bim1, stronger effect = lower value 0.991 | locus YER111C, strain swi4, stronger effect = lower value 0.995 | locus YER155C, strain BEM2 (second series), stronger effect = lower value 1.02 | locus YFR010W, strain ubp6, stronger effect = lower value 0.979 | locus YGL167C, strain pmr1, stronger effect = lower value 0.986 | locus YGL173C, strain kem1, stronger effect = lower value 0.994 | locus YGL227W, strain vid30, stronger effect = lower value 1 | locus YGL240W, strain doc1, stronger effect = lower value 1.01 | locus YGL253W, strain hxk2, stronger effect = lower value 0.994 | locus YHR013C, strain ard1, stronger effect = lower value 0.947 | locus YHR027C, strain rpn1, stronger effect = lower value 0.982 | locus YHR030C, strain SLT2, stronger effect = lower value 0.951 | locus YHR079C, strain IRE1, stronger effect = lower value 0.964 | locus YHR142W, strain chs7, stronger effect = lower value 0.927 | locus YJL092W, strain hpr5, stronger effect = lower value 0.974 | locus YJL095W, strain BCK1 (second series), stronger effect = lower value 0.992 | locus YJL095W, strain BCK1, stronger effect = lower value 0.969 | locus YJL115W, strain asf1, stronger effect = lower value 0.974 | locus YJL129C, strain trk1, stronger effect = lower value 0.921 | locus YJL154C, strain vps35, stronger effect = lower value 0.995 | locus YJL164C, strain tpk1, stronger effect = lower value 0.97 | locus YJL166W, strain qcr8, stronger effect = lower value 0.99 | locus YJL187C, strain SWE1, stronger effect = lower value 0.992 | locus YJR066W, strain TOR1, stronger effect = lower value 0.928 | locus YKL160W, strain elf1, stronger effect = lower value 0.957 | locus YKR026C, strain gcn3, stronger effect = lower value 0.997 | locus YKR091W, strain srl3, stronger effect = lower value 0.991 | locus YLL001W, strain dnm1, stronger effect = lower value 0.986 | locus YLL026W, stronger effect = lower value 0.989 | locus YLL041C, strain sdh2, stronger effect = lower value 0.977 | locus YLR027C, strain aat2, stronger effect = lower value 0.978 | locus YLR113W, strain HOG1, stronger effect = lower value 0.983 | locus YLR221C, strain rsa3, stronger effect = lower value 0.962 | locus YLR258W, strain gsy2, stronger effect = lower value 1.01 | locus YLR262C, strain YPT6 (second series), stronger effect = lower value 0.912 | locus YLR320W, strain mms22, stronger effect = lower value 0.967 | locus YLR342W, strain FKS1, stronger effect = lower value 0.993 | locus YLR357W, strain rsc2, stronger effect = lower value 1.01 | locus YLR370C, strain arc18, stronger effect = lower value 0.981 | locus YLR384C, strain iki3, stronger effect = lower value 1 | locus YML120C, strain ndi1, stronger effect = lower value 0.959 | locus YMR058W, strain fet3, stronger effect = lower value 0.988 | locus YMR125W, strain sto1, stronger effect = lower value 0.984 | locus YMR129W, stronger effect = lower value 1 | locus YMR205C, strain PFK2, stronger effect = lower value 1.04 | locus YMR231W, strain pep5, stronger effect = lower value 1.01 | locus YNL071W, strain lat1, stronger effect = lower value 0.963 | locus YNL183C, strain NPR1, stronger effect = lower value 0.944 | locus YNL209W, strain ssb2, stronger effect = lower value 0.989 | locus YNL248C, strain rpa49, stronger effect = lower value 0.933 | locus YNL322C, strain KRE1 (second series), stronger effect = lower value 0.983 | locus YNR049C, strain mso1, stronger effect = lower value 0.986 | locus YOR001W, strain rrp6, stronger effect = lower value 0.923 | locus YOR070C, strain gyp1, stronger effect = lower value 0.987 | locus YOR080W, strain dia2, stronger effect = lower value 0.984 | locus YOR083W, strain WHI5, stronger effect = lower value 0.934 | locus YOR106W, strain vam3, stronger effect = lower value 0.94 | locus YOR231W, strain MKK1, stronger effect = lower value 0.97 | locus YOR265W, strain rbl2, stronger effect = lower value 0.989 | locus YOR270C, strain vph1, stronger effect = lower value 0.924 | locus YOR290C, strain snf2, stronger effect = lower value 0.927 | locus YPL051W, strain arl3, stronger effect = lower value 0.964 | locus YPL078C, strain atp4, stronger effect = lower value 0.951 | locus YPL106C, strain sse1, stronger effect = lower value 0.971 | locus YPL240C, strain hsp82, stronger effect = lower value 0.97 | locus YPL256C, strain CLN2, stronger effect = lower value 0.98
